Assay results published in PubChem BioAssay AID1789 (The Scripps Research Institute Molecular Screening Center, 2009).
The campaign covered roughly 290,000 compounds. About 2,700 (0.93%) were called active.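 Rule for the calls: active = inhibition above the screen-wide mean plus 3 SD, computed separately per campaign (cut at about 16% in these data); inactive = the rest.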 Shown is part of a subset that was picked to be rich in actives. Square brackets hold non-standard residues; d marks the D form. Peptide text beside a SMILES is read from it. * marks the point of attachment. PhAc = O=C(Cc1ccccc1)*

Tested on: Heat shock protein HSP 90 (rabbit reticulocyte lysate; luciferase refolding)
Experiment: inhibitors of HSP90 chaperone activity – cell lysate, luminescence, primary screen (AID 1789);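 note: 0% = DMSO wells and 100% = 60 µM geldanamycin wells; inhibitors lower the luminescence because luciferase stays unfolded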
Conditions: 3 h, at 5.6 µM, stronger effect = higher value

SMILES | inhibition
Brc1ccc(-c2nnc(-c3ccccc3)o2)o1 | -0.79% (inactive)
CC(OC(=O)c1ccc2noc(-c3ccccc3)c2c1)C(N)=O (configuration not stated) | 26.5% (active)
COc1cc(SC)ccc1C(=O)Nc1cc(C)ccn1 | 12.1% (inactive)
O=c1c([N+](=O)[O-])cc(C(F)(F)F)cn1Cc1cccc(Cl)c1 | 0.02% (inactive)
COc1ccc(C(=O)NCCn2nc(C)cc2C)cc1OC1CCN(C(C)=O)CC1 | 0.85% (inactive)
CC(C)(C)NCc1cc(Br)ccc1OC1CCCC1 | -2.93% (inactive)
COc1cc2c(cc1OC)C(c1ccccc1Br)NC(=O)C2 (configuration not stated) | -0.82% (inactive)
COc1ccc(-c2onc3ccc(C(C)=O)cc23)cc1 | 3.03% (inactive)
O=C(O)c1ccc(/C=N/Nc2nc(N3CCCCC3)nc(N3CCCCC3)n2)cc1 | 1.51% (inactive)
O=C(Nc1ccc(N2CCOCC2)cc1)c1ccc2c(c1)OCO2 | 4.41% (inactive)
N/C(=N\OC(=O)c1ccc([N+](=O)[O-])cc1)c1ccccn1 | 2.51% (inactive)
Cc1ccc(C(=O)NN(CCC#N)C2=NS(=O)(=O)c3ccccc32)cc1 | -2.85% (inactive)
O=C(CN1C(=O)COc2ccc(Cl)cc21)N1CCOCC1 | 4.17% (inactive)
COc1cccc(C(=O)NNC(=O)/C=C/c2ccccc2)c1 | -8.89% (inactive)
O=C(NC1CCCCCCC1)c1cccs1 | -3.45% (inactive)
CCc1ccc(NC(=O)CCNS(=O)(=O)c2cccs2)cc1 | -2.78% (inactive)
CCCCNC(=S)NNC(=O)c1cc(C)on1 | -1.37% (inactive)
CC(C)(C)c1ccc(C(=O)NCCn2c(N)c(C#N)c3nc4ccccc4nc32)cc1 | 2.15% (inactive)
Cc1ccccc1OCC(=O)N(Cc1cccc(F)c1)C1CCS(=O)(=O)C1 (configuration not stated) | -1.03% (inactive)
Cc1ccc2cc(/C=N/Nc3ccc(C(=O)O)cc3)c(Cl)nc2c1 | 1.97% (inactive)
Cc1c(NC(=O)c2c([N+](=O)[O-])cnn2C)c(=O)n(-c2ccccc2)n1C | 0.17% (inactive)
CCc1ccc(S(=O)(=O)N/N=C\c2ccc([N+](=O)[O-])o2)cc1 | -5.89% (inactive)
CCC(C)(C)n1nnnc1C(c1ccc(OC)c(OC)c1)N1CCN(C(=O)c2ccco2)CC1 (configuration not stated) | -0.49% (inactive)
COc1cc(SC)ccc1C(=O)NCCOc1ccccc1Cl | 3.08% (inactive)
O=C(COc1nsnc1N1CCOCC1)Nc1ccccc1Cl | -3.12% (inactive)

SMILES | inhibition
CCOC(=O)CSc1nc2ccc(C)cc2n2cnnc12 | -0.11% (inactive)
COc1ccc(Nc2ncnc3ccc(Br)cc23)c(OC)c1 | 35.7% (active)
COC(=O)c1sc(NC(=S)NC(=O)c2ccc(C)cc2)nc1C | 1.68% (inactive)
COc1ccc(N(CC(=O)Nc2cc(OC)cc(OC)c2)S(=O)(=O)c2c(C)n[nH]c2C)cc1 | -1.64% (inactive)
COCCn1c(SCc2nnc(-c3ccc(OC)c(OC)c3)o2)nc2sc3c(c2c1=O)CCC3 | 1.74% (inactive)
Cc1ccc(-c2csc(N3CCN(c4cc5c(cc4Cl)nc(-c4ccncc4)n5CCOCCO)CC3)n2)cc1 | 0.37% (inactive)
CCCc1cc(=O)oc2c(C)c(OC(C)C(=O)NCC(O)c3ccccc3)ccc12 (configuration not stated) | -5.71% (inactive)
COc1cccc(CNS(=O)(=O)c2ccc3c(c2)CC(C)N3C(C)=O)c1 (configuration not stated) | -0.03% (inactive)
c1c2c(cc3sc(N4CCCCC4)nc13)OCCO2 | 56.8% (active)
CCc1nnc(NC(=O)CCC(=O)N2CCN(c3cc(C)ccc3C)CC2)s1 | -1.11% (inactive)
Cc1ccc(C(=O)CSc2ccccc2C(=O)O)cc1 | 23.8% (active)
O=C(O)c1ccc(N=NN2CCOCC2)cc1 | 20.6% (active)
COc1ccc(/C=N/Nc2ccccc2C(=O)O)cc1 | 24.7% (active)
CCCOc1cccc(C(=O)NCCCNC(=O)c2cccnc2)c1 | 3.77% (inactive)
CCCc1ccc(OCCNC(=O)c2ccco2)cc1 | -5.63% (inactive)
O=C(NCCCc1ccccc1)c1cc(COc2c(F)cccc2F)on1 | -1.08% (inactive)
Cc1cccc(C)c1Nc1nnc(SCC(=O)Nc2sccc2C#N)s1 | 3.59% (inactive)
N#Cc1ccccc1S(=O)(=O)N1CCN(C(=O)c2cc(-c3ccccc3)nn2-c2ccccc2)CC1 | 4.37% (inactive)
COC(=O)C1[C@H]2SC(C)(C)C(C(=O)OC)N2C(=O)N1Cc1nc2ccccc2s1 (some centres not stated) | 26.1% (active)
C#CCOc1ccc(/C=C2/C(=O)ON=C2C)cc1OCC | 1.13% (inactive)
COc1ccc(/C=C/c2noc(-c3ccccc3OC(C)=O)n2)cc1 | 24.5% (active)
CC1CN(C(=S)SCC(=O)c2ccccc2)CC(C)O1 (configuration not stated) | 1.9% (inactive)
Brc1ccc2nc(N3CCCC3)sc2c1 | 7.29% (inactive)
O=C1CSC(c2ccccc2)N1c1nc(-c2ccc(Cl)cc2Cl)cs1 (configuration not stated) | -0.17% (inactive)
CC(=O)N1CCC(C(=O)OCc2ccc(Cl)cc2)(c2ccccc2)CC1 | -1.35% (inactive)

SMILES | inhibition
COc1ccc(C(C)NC(=O)C2CCCC2)cc1 (configuration not stated) | -1.94% (inactive)
COc1ccc(C=Nc2cccc3ncccc23)cc1 | 7.77% (inactive)
CCCOc1ccc(C(=O)NCCc2ccccc2)cc1 | 20.7% (active)
COc1ccccc1NC(=O)CN(c1ccccc1OC)S(=O)(=O)c1ccccc1 | 0.43% (inactive)
COCCN(C(=O)CCC(=O)Nc1nccs1)C(C(=O)NCCC(C)C)c1ccc(F)cc1 (configuration not stated) | 2.45% (inactive)
CCOCCOC(=O)C1=C(C)NC(=O)NC1c1ccc2c(c1)OCO2 (configuration not stated) | -3.33% (inactive)
COc1cccc2c(C)c(C(=O)O)[nH]c12 | 30.8% (active)
COc1ccc(C(=O)n2nc(C)c(Br)c2C)cc1OC | 4.92% (inactive)
Cn1c(=O)c2c(SCC(=O)NCC3CCCO3)nc(CC(C)(C)C)nc2n(C)c1=O (configuration not stated) | -3.22% (inactive)
O=C(c1ccncc1)c1ccc([N+](=O)[O-])cc1 | 1.75% (inactive)
CCOC(=O)CNC(=O)c1nn(-c2cccc(OC)c2)c(=O)c2ccccc12 | 20.7% (active)
CC(C)C[C@@H](NC(=O)[C@H]1CCCN1C(=O)Cc1ccccc1)C(N)=O (PhAc-[dP]-[dL]-NH2) | -3.77% (inactive)
CC1(c2ccccc2)CC(C)(C)N(C(=O)c2cc([N+](=O)[O-])cc([N+](=O)[O-])c2)c2ccccc21 (configuration not stated) | -2.72% (inactive)
COc1ccc(C(=O)Nc2ccccc2C(=O)N/N=C/c2ccccc2OC)cc1 | 50.3% (active)
COC(=O)c1ccccc1NC(=O)CSc1n[nH]c(-c2ccncc2)n1 | -0.92% (inactive)
O=C(Cc1ccccc1)NNS(=O)(=O)c1ccc([N+](=O)[O-])cc1 | -2.29% (inactive)
COc1ccc(Cc2nnc(NC(=O)c3ccc(OC)cc3OC)s2)cc1 | -0.32% (inactive)
CS(=O)(=O)N1CCN(C(=O)Cc2ccccc2)CC1 | -2.11% (inactive)
CC(=O)NS(=O)(=O)c1ccc(N/C(N)=N/c2nc(C)cc(C)n2)cc1 | -3.21% (inactive)
CCS(=O)(=O)c1cc([N+](=O)[O-])c(Sc2ccccc2N)s1 | 20.8% (active)
O=C(NC(=O)N1CCOCC1)c1ccccc1 | 0.55% (inactive)
Cc1ccc(NC(=O)C2CCCN2C(=O)OCc2ccccc2)cc1C (configuration not stated) | -2.49% (inactive)
COc1ccc(OCc2cc(C(=O)NCC3(C)COC3)no2)c(Cl)c1 | -3.93% (inactive)
COCc1cc(=O)[nH]c2cc(NC(=O)C(F)(F)F)c(C)cc12 | 43.6% (active)
Cc1ccc2c(cnn2C(=O)CCC(=O)NC2CCCC2)c1 | -3.9% (inactive)

SMILES | inhibition
Fc1ccccc1/C=C1\CCCC2=C1Nc1ncnn1C2c1ccccc1F (configuration not stated) | 5.24% (inactive)
CS(=O)(=O)c1sc2nc(-c3ccccc3)cc(-c3ccccc3)c2c1N | 0.41% (inactive)
CCc1ccc(NC(=O)CN2CCC(C(=O)c3ccc(OC)cc3)CC2)cc1 | 0.9% (inactive)
Cc1ccc(NC(=O)C(=O)NCc2ccc(/C=N/NC(=O)c3c(C)nc4cc(C)ccn34)o2)cc1 | 0.35% (inactive)
O=Cc1c(Nc2ccccc2Cl)nc2ccccn2c1=O | 0.05% (inactive)
C=C(C)CNC(=O)c1ccc(OC2CCN(C(=O)COC)CC2)cc1 | 2.35% (inactive)
CCCN1C2CCCC1CC(NC(=O)NC13CC4CC(CC(C4)C1)C3)C2 (configuration not stated) | 2.81% (inactive)
Cc1cccc(NC(=O)Nc2ccc3c(c2)OCO3)n1 | -5.1% (inactive)
Cc1n[nH]c(=O)c2c1nnn2Cc1ccc(F)cc1 | 0.06% (inactive)
Cc1ccsc1C(=O)OCC(=O)c1cc(C)n(CC2CCCO2)c1C (configuration not stated) | 82.5% (active)
C=CCn1c(C)cc(C2=NNC(=NCC)SC2)c1C | 44.5% (active)
OC(c1nc2ccc(F)cc2[nH]1)C(O)c1nc2ccc(F)cc2[nH]1 (configuration not stated) | -4.25% (inactive)
Cc1cc(=O)oc2cc(OCC(=O)N3CCN(c4ccc(F)cc4)CC3)c(Cl)cc12 | 0.58% (inactive)
CSCCC(C(=O)NC1=NCCS1)N1C(=O)c2ccccc2C1=O (configuration not stated) | 33.2% (active)
Cc1ccc(-c2cc(N)on2)cc1 | 3.55% (inactive)
CCC1Oc2ccccc2N(CC(=O)NCCCN2CCN(CC)CC2)C1=O (configuration not stated) | -0.16% (inactive)
Oc1ccc(N=Nc2nccs2)c(O)c1 | 0.13% (inactive)
CCC(=O)Nc1c(S(=O)(=O)c2ccccc2)c2nc3ccccc3nc2n1Cc1ccccc1 | 5.13% (inactive)
CC(C)c1ccc(C(=O)OC2CCOC2=O)cc1 (configuration not stated) | 3.27% (inactive)
CN(CCO)c1ccc(/C=N/Nc2nncc3ccccc23)cc1 | 58.9% (active)
O=C(c1cccc(Br)c1)N1CCN(C2=NS(=O)(=O)c3ccccc32)CC1 | -0.31% (inactive)
Nc1ccc(-c2sc(N)nc2-c2ccccc2)cc1 | -4.32% (inactive)
